Assay [1] in a line: Validation of Assay for Modulators of Lamin A Splicing (AID 1459; active = well fitted curve in the direction sought with a large enough effect in the signal ratio; the % refers to the signal ratio;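 note: cells exposed to compound for two days before reading; 0% is about no effect; ratio rise marks activators and ratio drop marks inhibitors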). An outline of the steps:
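HeLa S3 lamin A-EGFP/DsRed2 stable clone, 600 cells/well, Opti-MEM 2% FBS; compounds by pin tool; 48 hrs, 37 °C/5% CO2; Acumen 488 nm scan, objects 10-100 um; GFP/RFP intensity ratio.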

Assay [2] is described as follows: qHTS Assay for Lipid Storage Modulators (AID 1519; calls by dose curve). Conditions: Drosophila S3 cells, BODIPY lipid droplet/cell ratio, laser cytometry, cells loaded with oleic acid; for activity change, negative = inhibition: at 57.5 µM (top of the series). The gist of the method:
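Cells seeded at 5,000 per well were treated with compounds over a concentration series and loaded with oleic acid (400 uM, as added). Lipid droplet fluorescence (488 nm excitation, 500-530 nm channel) was read by laser-scanning cytometry and normalized to 20 uM Triacsin C.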

In assay [3] the target is DNA repair nuclease/redox regulator APEX1 (Homo sapiens) (UniProt P27695). Kind of assay: qHTS Validation Assay for Inhibitors of the Human Apurinic/apyrimidinic Endonuclease 1 (APE1) (AID 1705;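 note: TAMRA fluorescence gain over two minutes as APE1 cuts a quenched THF abasic duplex; % is set by controls: 0 for no effect and ±100 for the full control effect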). An outline of the steps: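 qHTS, 1536-well. APE1 + cpd 15 min RT → 50 nM TAMRA/BHQ-2 THF-abasic dsDNA substrate → kinetic fluorescence, 3 reads/60 s; delta(read3−read1) = reaction progress. No-enzyme buffer = negative control.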
Chain of DNA repair nuclease/redox regulator APEX1 (Homo sapiens) (P27695 whole entry, looked up): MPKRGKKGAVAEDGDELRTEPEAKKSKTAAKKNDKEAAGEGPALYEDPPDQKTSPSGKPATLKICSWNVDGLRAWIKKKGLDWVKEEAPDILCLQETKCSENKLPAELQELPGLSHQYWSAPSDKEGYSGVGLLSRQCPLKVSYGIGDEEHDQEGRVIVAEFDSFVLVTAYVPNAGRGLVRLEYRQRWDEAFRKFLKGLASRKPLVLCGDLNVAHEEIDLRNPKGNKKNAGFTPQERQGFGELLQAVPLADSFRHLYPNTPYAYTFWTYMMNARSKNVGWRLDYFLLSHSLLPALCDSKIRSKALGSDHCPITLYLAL
On the technique in general: Quantitative high-throughput screening tests each substance at several concentrations.

Assay [4] in a line: Counterscreen for APE1 Inhibitors: Fluorescent Dye Displacement Validation Assay (AID 1707).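 Note: plate controls were ThO with dsDNA and no compound for no effect and ThO without dsDNA for full effect.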 An outline of the steps: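 Assay buffer: Tris-HCl pH7.5 with 50mM NaCl, 2 mM MgCl2, 0.01% Tween-20. Dye 250 nM, duplex 50 nM final. Readout: decrease in ThO endpoint fluorescence, 480 nm excitation, 540 nm emission.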
(In general: A counterscreen serves to expose hits that act by an unwanted route or on another target.)

Assay [5] addresses Endonuclease 4 (Escherichia coli (strain K12)) (UniProt P0A6C1). Briefly: Counterscreen for APE1 Inhibitors: qHTS Validation Assay for Inhibitors of Endonuclease IV (AID 1708). Note: % is set by controls: 0 for no effect and ±100 for the full control effect. An outline of the steps: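 Concentration-response counterscreen run identically to the APE1 assay: 15 min room-temperature preincubation of 2 nM enzyme with compound, reaction started with 50 nM quenched abasic DNA, progress taken from kinetic fluorescence.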

Assay [6] is described as follows: qHTS for differential inhibitors of proliferation of Plasmodium falciparum line 7G8 (AID 1815).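 For activity change, negative = inhibition: plate controls were vehicle wells for no effect and reference inhibitor wells for full effect.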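 Note: parasite growth measured after three days of incubation.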 Note: potency is the fitted concentration of half-maximal effect.
Assay [7] can be described thus: qHTS for differential inhibitors of proliferation of Plasmodium falciparum line GB4 (AID 1816).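 For activity change, negative = inhibition: 0% = vehicle DMSO and -100% = reference inhibitor.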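 Note: parasite growth measured after 72 h incubation.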 Note: potency is the fitted concentration of half-maximal effect. The note with it: Potency: Plasmodium falciparum GB4 proliferation inhibition.
Assay [8] is described as follows: qHTS for differential inhibitors of proliferation of Plasmodium falciparum line 3D7 (AID 1876). Note: potency is the fitted concentration of half-maximal effect.
Assay [9] in a line: qHTS for differential inhibitors of proliferation of Plasmodium falciparum line D10 (AID 1877).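 For activity change, negative = inhibition: plate controls were vehicle wells for no effect and reference inhibitor wells for full effect.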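 Note: parasites grown with compound for 72 h before DNA staining.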 Note: potency is the fitted concentration of half-maximal effect.
Assay [10] in a line: qHTS for differential inhibitors of proliferation of Plasmodium falciparum line Dd2 (AID 1882).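 For activity change, negative = inhibition: plate controls were DMSO vehicle for no effect and 0.29 µM artemisinin for full effect.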 Note: nearly all actives have a fitted effect of over 65% in size. Note: potency is the fitted concentration of half-maximal effect. The note with it: Potency: Plasmodium falciparum Dd2 proliferation inhibition. An outline of the steps:
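Dd2-infected erythrocytes (0.3% parasitemia, 2.5% hematocrit final) incubated with compound 72 h at 37 C, 5% CO2; lysed with saponin/Triton buffer containing SYBR Green I, incubated overnight in the dark, then read by fluorescence (485/535 nm). Normalized to 0.29 uM artemisinin and DMSO.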

Assay [11] can be described thus: qHTS for differential inhibitors of proliferation of Plasmodium falciparum line W2 (AID 1883).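 For activity change, negative = inhibition: 0% = vehicle wells and -100% = control inhibitor wells.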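 Note: parasites grown with compound for 72 h before lysis and staining.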 Note: potency is the fitted concentration of half-maximal effect. The note with it: Potency: Plasmodium falciparum W2 proliferation inhibition.
Assay [12] in a line: qHTS for differential inhibitors of proliferation of Plasmodium falciparum line HB3 (AID 1886).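 For activity change, negative = inhibition: plate controls were vehicle for no effect and reference inhibitor for full effect.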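 Note: parasites grown with compound for 72 h before SYBR Green readout.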 Note: potency is the fitted concentration of half-maximal effect. The note with it: Potency: Plasmodium falciparum HB3 proliferation inhibition.
Assay [13] in a line: qHTS Assay for Modulators of Human Peripheral Myelin Protein 22 (PMP22) Expression/Activity (AID 1967; active = well fitted curve in the direction sought with a large enough effect in the signal ratio; the % refers to the signal ratio;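 note: 0% = untreated cells and 100% end not stated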). The gist of the method:
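Luminescence ratio of Pmp22 promoter-driven green luciferase to EF-alpha-driven red luciferase, in engineered mouse MSC80 Schwann cells, served as read-out. Compounds were incubated 24h; untreated cells defined 0% Activity; curves were classified by r2, magnitude and activity.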

For assay [14], the target named is Ferritin light chain (Equus caballus) (UniProt P02791). Kind of assay: qHTS Validation Assay for Identification of Novel General Anesthetics (AID 2323). Note: % is set by controls: 0 for no effect and ±100 for the full control effect. An outline of the steps:
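Fluorescence at 535 nm (excitation 380 nm) reported loss of 1-AMA binding to horse-spleen apoferritin (10 uM) in PBS with 50% saturated 1-aminoanthracene, after 10 min room-temperature incubation with compound; values from Hill fits of normalized response.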

Assay [15] concerns the target ATP-dependent DNA helicase Q1 (Homo sapiens) (UniProt P46063). Kind of assay: qHTS Validation Assay for Inhibitors of RecQ-Like Dna Helicase 1 (RECQ1) (AID 2353).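 Note: plate controls were DMSO vehicle for no effect and enzyme-free control for full effect.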 The gist of the method: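 50 nM RECQ1T1 preincubated 15 min with compound in Tris pH 8.0 buffer with MgCl2, DTT, Tween-20 and 2.5 ug/ml poly(dI-dC); started with 200 nM TAMRA/BHQ-2 forked duplex and 2 mM ATP. Unwinding read as fluorescence (525/598 nm), two reads 2 h apart.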

The target in assay [16] is RecQ-like DNA helicase BLM (Homo sapiens) (UniProt P54132). Briefly: qHTS Validation Assay for Inhibitors of Bloom's syndrome helicase (BLM) (AID 2364).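 Note: plate controls were DMSO vehicle for no effect and enzyme-free control for full effect.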 The gist of the method: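 BLM 50 nM in 25 mM Tris-HCl pH 8.0, 5 mM NaCl, 2 mM MgCl2, 1 mM DTT, 0.01% Tween-20, 2.5 ug/ml poly(dI-dC); 15 min cpd preinc, RT. Start: 200 nM forked DNA + 2 mM ATP (final). TAMRA read, 2 reads 2 h apart.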
Chain of RecQ-like DNA helicase BLM (Homo sapiens) (P54132 whole entry, looked up): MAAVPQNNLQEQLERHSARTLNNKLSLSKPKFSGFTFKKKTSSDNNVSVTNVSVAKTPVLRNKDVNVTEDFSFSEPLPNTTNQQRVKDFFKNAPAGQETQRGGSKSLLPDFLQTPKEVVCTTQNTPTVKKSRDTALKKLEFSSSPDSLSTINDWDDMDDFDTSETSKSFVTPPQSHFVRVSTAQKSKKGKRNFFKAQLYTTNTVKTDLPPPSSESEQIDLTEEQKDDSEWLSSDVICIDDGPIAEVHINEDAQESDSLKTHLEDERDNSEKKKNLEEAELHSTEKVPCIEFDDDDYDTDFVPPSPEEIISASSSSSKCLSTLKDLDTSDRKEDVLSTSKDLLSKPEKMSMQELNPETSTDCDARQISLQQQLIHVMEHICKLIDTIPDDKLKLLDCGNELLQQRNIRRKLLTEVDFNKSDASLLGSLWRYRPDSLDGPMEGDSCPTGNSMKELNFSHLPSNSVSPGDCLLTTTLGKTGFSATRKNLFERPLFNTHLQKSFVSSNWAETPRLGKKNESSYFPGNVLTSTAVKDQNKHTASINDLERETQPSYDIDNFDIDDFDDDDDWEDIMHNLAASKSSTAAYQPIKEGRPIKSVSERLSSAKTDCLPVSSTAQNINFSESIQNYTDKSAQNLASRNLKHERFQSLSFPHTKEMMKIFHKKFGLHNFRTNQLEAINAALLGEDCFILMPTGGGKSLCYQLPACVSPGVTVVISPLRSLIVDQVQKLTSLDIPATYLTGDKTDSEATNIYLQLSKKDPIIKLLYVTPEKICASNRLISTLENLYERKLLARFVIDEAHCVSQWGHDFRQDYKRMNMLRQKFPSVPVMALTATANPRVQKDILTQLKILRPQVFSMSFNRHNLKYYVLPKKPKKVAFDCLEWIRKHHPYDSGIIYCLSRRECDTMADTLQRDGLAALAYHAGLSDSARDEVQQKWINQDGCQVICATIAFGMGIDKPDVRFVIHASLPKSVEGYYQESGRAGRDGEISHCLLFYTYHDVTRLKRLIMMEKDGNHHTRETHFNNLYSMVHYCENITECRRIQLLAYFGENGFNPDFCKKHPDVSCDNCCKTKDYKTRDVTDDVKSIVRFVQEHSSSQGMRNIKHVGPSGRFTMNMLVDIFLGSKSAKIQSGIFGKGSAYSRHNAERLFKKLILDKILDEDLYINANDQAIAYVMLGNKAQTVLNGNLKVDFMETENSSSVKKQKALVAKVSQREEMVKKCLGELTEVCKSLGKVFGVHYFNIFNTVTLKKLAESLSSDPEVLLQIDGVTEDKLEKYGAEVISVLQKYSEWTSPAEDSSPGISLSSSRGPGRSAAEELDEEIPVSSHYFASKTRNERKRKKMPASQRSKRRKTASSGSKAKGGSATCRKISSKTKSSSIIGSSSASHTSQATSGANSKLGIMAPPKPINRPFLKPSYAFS

For assay [17], the target named is alpha-glucosidase (Oryza sativa, rice) (UniProt Q653V4). Briefly: Counterscreen for Glucocerebrosidase Inhibitors: qHTS Assay for Rice alpha-Glucosidase at pH 5.0 (AID 997).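 Note: 0% = full activity with enzyme and -100% = basal without enzyme.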 An outline of the steps:
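Rice alpha-glucosidase (4 nM final) with 400 uM 4-methylumbelliferyl-alpha-D-glucopyranoside in citrate buffer pH 5.0, 20 min at room temperature, stopped at pH 10; fluorescence 365/440 nm, compounds 0.7 nM–77 uM, AC50 from Hill fits.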

The nature of assay [18]: Cell Viability - LYMP1-002 - Assay at 24 hr (AID 993). Note: % is set by controls: 0 for no effect and ±100 for the full control effect. An outline of the steps:
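Human lymphoblastoid LYMP1-002 cells (2500/well) treated 24 h at 37 °C; viability as intracellular ATP by CellTiter-Glo luminescence. Tetraoctylammonium bromide as positive control; AC50 from Hill-equation fits of qHTS concentration-response.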

Assay [19] is described as follows: Cell Viability - LYMP1-002 - Assay at 40 hr (AID 994).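 Note: 0% = DMSO only and full inhibition = 92 µM tetraoctylammonium bromide; nearly all actives have a fitted effect of over 60% in size.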 The gist of the method: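 LYMP1-002 human lymphoblastoid cells (2500/well, complete medium) were treated with compounds for 40 hr at 37 C. Intracellular ATP was measured by CellTiter-Glo luminescence, and AC50 values came from Hill-equation fits of concentration-response data; tetraoctylammonium bromide was the positive control.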

[20] abbreviates: measured here: cell count channel max response.
[21] abbreviates: measured here: lipid channel max response.

Values joined by “and” are separate entries in the source; they are usually repeats but may differ in a detail not shown here. Equal values may be shown once. Records with an inconclusive call do not appear. Active and inactive are the calls of the source. Unless noted, calls come from the whole dose curve; as a rule, active = well fitted curve in the direction sought with a large enough effect; inconclusive = small, poorly fitted or top-dose-only effect, or another doubt; inactive = no such curve, though single readings can be large; an effect the other way counts as inactive or inconclusive.

Chain of ATP-dependent DNA helicase Q1 (Homo sapiens) (P46063 whole entry, looked up): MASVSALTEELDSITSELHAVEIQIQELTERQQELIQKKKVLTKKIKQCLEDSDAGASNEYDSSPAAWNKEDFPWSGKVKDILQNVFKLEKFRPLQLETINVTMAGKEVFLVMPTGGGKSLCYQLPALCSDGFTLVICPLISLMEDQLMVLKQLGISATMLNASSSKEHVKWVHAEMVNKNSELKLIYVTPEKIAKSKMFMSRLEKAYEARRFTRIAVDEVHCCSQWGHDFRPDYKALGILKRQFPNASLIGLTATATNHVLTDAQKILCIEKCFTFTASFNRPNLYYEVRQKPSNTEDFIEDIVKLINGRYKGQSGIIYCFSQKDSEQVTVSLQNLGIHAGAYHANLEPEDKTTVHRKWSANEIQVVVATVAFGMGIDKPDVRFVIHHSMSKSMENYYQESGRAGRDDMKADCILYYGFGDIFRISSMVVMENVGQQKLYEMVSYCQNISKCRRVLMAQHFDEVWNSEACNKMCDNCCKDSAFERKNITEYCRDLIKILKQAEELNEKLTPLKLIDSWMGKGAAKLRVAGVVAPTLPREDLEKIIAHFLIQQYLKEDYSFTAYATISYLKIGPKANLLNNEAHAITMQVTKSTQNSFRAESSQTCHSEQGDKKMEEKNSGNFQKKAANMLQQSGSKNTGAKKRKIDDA
Chain of Ferritin light chain (Equus caballus) (P02791 2-175 limits assumed): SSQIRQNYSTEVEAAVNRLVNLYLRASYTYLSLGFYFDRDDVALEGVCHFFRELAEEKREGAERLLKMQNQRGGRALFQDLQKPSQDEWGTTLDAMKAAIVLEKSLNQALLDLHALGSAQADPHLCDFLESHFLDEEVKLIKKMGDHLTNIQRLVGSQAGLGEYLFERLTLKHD

For `COc1cc(C(O)CO)ccc1OS(=O)(=O)O` (stereo unspecified), the molecule was classed as inactive in assay [1] and in [13]. For the same molecule, the activity change, negative = inhibition in [2] is 0.915% (inactive). Further, the results for the max response in assay [2] (setting [20]) and in [2] (setting [21]) were -36.7% and -37%, respectively. In addition, the Potency entry in assay [3], in assay [4], in assay [5], in assay [6], in assay [7] and in assay [8] was “inactive” in each case. In addition, the Potency result in assay [9], in assay [10], in assay [11], in [12], in [14] and in assay [15] was “inactive” in each case. Moreover, the Potency result in assay [16] is “inactive”.
In the case of `NC(N)=NC(=O)c1nc(Cl)c(N2CCCCCC2)nc1N`, the result in assay [1] was inactive. In addition, in assay [2], the activity change, negative = inhibition was -1.28% (inactive) and 0.178% (inactive). The max response in [2] (setting [20]) is 5.25% and -33%; in assay [2] (setting [21]), 6.67% and -33.1%. Moreover, the Potency entry in [3], in assay [4], in assay [15] and in assay [16] was “inactive” in each case. Further, the Potency in [6] was 8.91 µM (active); in assay [7], 12.6 µM (active); in assay [8], 4.47 µM (active); in [9], 7.94 µM (active); in assay [11], 2.82 µM (active); in [12], 7.94 µM (active).
For the molecule `COc1cc2nc(N3CCN(C(=O)OCc4ccccc4)C(C(=O)NC(C)(C)C)C3)nc(N)c2cc1OC` (stereo unspecified), the result in assay [1] was inactive. In assay [2], the activity change, negative = inhibition was 1.16% (inactive). The max response worked out at 38.8% in assay [2] (setting [20]) and 39.8% in [2] (setting [21]). The Potency result in assay [4], in assay [5], in assay [14], in assay [15] and in [16] was “inactive” throughout. The Potency in [6] is 2.82 µM (active); in assay [7], 2.82 µM (active); in assay [8], 3.16 µM (active); in assay [9] it was 10 µM (active); in [10] it was 8.91 µM (active); in [11], 2.24 µM (active). Further, the Potency in [12] is 7.94 µM (active).
`CN(C)c1nc(N)c(C(=O)N=C(N)N)nc1Cl`: the call in assay [17], in assay [1] and in [13] was inactive. In assay [2], the activity change, negative = inhibition was 1.32% (inactive). For the same molecule, the max response in assay [2] (setting [20]) is -30.3%; in assay [2] (setting [21]) it was -31.1%. The Potency entry in [4], in [10], in assay [14], in assay [15] and in assay [16] was “inactive” throughout. Further, the Potency in assay [7] is 12.6 µM (active); in assay [8], 10 µM (active); in assay [9], 11.2 µM (active); in assay [11], 12.6 µM (active); in [12], 12.6 µM (active).
Turning to `O=C(O)c1cc(=O)c2ccccc2[nH]1`, the result in assay [17], in assay [1] and in assay [13] was inactive. Moreover, the activity change, negative = inhibition in assay [2] was 3.93% (inactive) [middle of 4 runs]. Besides, the Potency entry in [3], in assay [4], in [5], in assay [6], in assay [7] and in [8] was “inactive” in each case. Also, the Potency entry in [9], in assay [10], in [11], in assay [12], in [14] and in [15] was “inactive” each time. For the same molecule, the Potency result in [16] was “inactive”.
As to `CN(C)CCC(c1ccc(Cl)cc1)c1ccccn1` (stereo unspecified), the Potency result in [18], in assay [19], in assay [3], in assay [4], in assay [5] and in assay [9] was “inactive” each time. The Potency result in [12], in assay [14], in assay [15] and in assay [16] was “inactive” in each case. Besides, the result in assay [1] was inactive. For the same molecule, in assay [2], the activity change, negative = inhibition was 1.75% (inactive). In addition, the max response in assay [2] (setting [20]) came out at 45.4%; in assay [2] (setting [21]) it was 46%.
Regarding `N#C/C(=C\c1ccc(O)c(O)c1)C(=O)NCc1ccccc1`, the result in [1] was inactive. In addition, the Potency result in [3], in assay [4], in assay [5] and in [15] was “inactive” each time. Further, the Potency was 12.6 µM (active) in assay [6]; 11.2 µM (active) in [7]; 10 µM (active) in assay [8]; 17.8 µM (active) in assay [9]; 11.2 µM (active) in assay [11]; 11.2 µM (active) in assay [12].

These data come from PubChem BioAssay (NCATS).
